From ChEMBL document CHEMBL4513216, “Probing the Open Global Health Chemical Diversity Library for Multistage-Active Starting Points for Next-Generation Antimalarials” (ACS Infect Dis, 2020) come the findings set out here.

Screen size: about 68,000 compounds; about 2,700 (4%) showed an effect of 50% or more. Shown is part of a subset that was picked to be rich in strong results.

The assay relates to Plasmodium berghei. In words: Screen against P. berghei liver stage (PbLuc), transformed with Luciferase, at 2uM. The assay is classed as functional, HepG2. The conditions noted are these: tested at 2 uM.
`CC(C)NC(=O)[C@@H]1C[C@H](N)CN1C(=O)c1cc2c([nH]c1=O)CCCC2`: the INHIBITION worked out at -34.26%.
For the molecule `CCn1cnnc1CCNC(=O)c1ccc(F)c(Br)c1`, the INHIBITION is reported as 2.9%.
The result for `COCC1CN(C(=O)Cc2ccccn2)Cc2ncnn2C1` (stereo not given) reads -54.16%; that for `COCCNc1nc(C)nc2c1CCN(CC1CCC(N)CC1)CC2` (stereo not given), 57.67%.
The result for `O=C(CCCOc1ccccc1F)Nc1cc[nH]n1` reads -9.47%; that for `CN(C)C(=O)COC[C@]12COC[C@H]1CN(Cc1ccccc1)C2`, 42.18%.
With `CCC(=O)N1CCCC(c2cc(Nc3ncccn3)nc(C)n2)C1` (stereo not given), the INHIBITION is recorded as 11.08%.
In the case of `O=C1CC(c2ccc(O)cc2)c2c(n3ccsc3nc2=O)N1` (stereo not given), the INHIBITION was 37.87%.
The value for `CC(=O)NC(Cc1c[nH]c2cc(F)ccc12)C(=O)Nc1cnn(C)c1` (stereo not given) was 11.32%; that for `CCN1CC(C(=O)NC(C)(C)C(=O)OC)CC1=O` (stereo not given) was -59.42%; that for `NC(=O)NC1CCN(Cc2ccc3c(c2)CCC3)CC1` was 30.42%.
Turning to `CN1CCN(CCn2cnc3c(F)cccc3c2=O)CC1`, the INHIBITION was 30.42%.
The value for `Cc1ncsc1CN1C[C@@H]2CCCO[C@@H]2[C@H](N(C)C(C)C)C1` was -10.13%.
The result for `N#Cc1ccc(F)c(CNc2ccc(F)cc2OCCO)c1` reads -17.04%.
As to `O=C(CN1CCCC(c2ncc[nH]2)C1)NCCCN1CCCCCC1=O` (stereo not given), the INHIBITION was -21.61%.
Take `COc1ccccc1C1CNCCN1C(=O)c1ccc(F)cc1` (stereo not given): the INHIBITION came out at -20.28%.
The value for `CC1Oc2c(cccc2C(=O)N2CCN(CC(C)(C)O)CC2)NC1=O` (stereo not given) was -34.12%; that for `O=S1(=O)C[C@@H]2[C@H](C1)N(Cc1cccc(O)c1)CCN2CC1CC1` was 59.94%.
`Cc1cc(C)c(CNC(=O)NCc2nnc3n2CCCC3)c(=O)[nH]1`: the INHIBITION was -47.98%.
For the molecule `O=C(NCC1CC1)C1CN(C(=O)c2cccnc2)CC12CCOCC2` (stereo not given), the INHIBITION came out at -1.37%.
The result for `Cn1ccc(CN2CCC(NC(=O)C3CCCCC3)CC2)cc1=O` reads -24.26%; that for `c1ccc(CN2CCC(Cc3noc(C4CC4)n3)CC2)cc1`, 17.33%.
The result for `Cc1cc(C(=O)N(C)C)nc(C2(C)CCCN2c2ccccc2)n1` (stereo not given) reads 9.9%.
Consider `Cc1nnc([C@@H]2C[C@H]3CN(C(=O)c4c(C)noc4C)C[C@H]3O2)[nH]1`, for which the INHIBITION was 38.2%.
The value for `O=C(NCc1ccco1)[C@H]1C[C@@H]2CCN(c3nncs3)C[C@H]2O1` was -2.66%; that for `COCc1nnc(C(=O)N2CC(N3CCCCC3)C2)o1` was -13.03%; that for `COc1ccc(CNc2nnc(CC(C)(C)C)o2)cc1C#N` was 55.36%.
`CCCNC(=O)CCNC(=O)c1ccccc1N1CCOCC1`: the INHIBITION is listed as -21.71%.
Regarding `N#Cc1cccnc1NCCc1cc(F)cc2c1OCOC2`, the INHIBITION is on record as 4.68%.
As for `CN(Cc1nnnn1C1CC1)c1cccc2ccccc12`, the INHIBITION is 4.86%.
The result for `CN(C)c1cc(CNC(=O)c2cc(Cl)ccn2)ccn1` reads 49.01%.
Consider `CC(C)C(C)(C#N)NC(=O)Cn1cc(I)cn1` (stereo not given), for which the INHIBITION is 64.9%.
The result for `NC(=O)c1ccc(N2CCN(Cc3c(Cl)cncc3Cl)CC2)nc1` reads -20.93%.
The result for `CN(C)C(=O)CCS(=O)(=O)Cc1cc(Cl)c2c(c1)OCCO2` reads 48.21%; that for `CC(O)(CNC(=O)c1c(F)cccc1Cl)C1CC1` (stereo not given), -21.74%.
As to `CCNc1nc2c(s1)C(=O)CN(C(=O)NCc1ccccc1)C2`, the INHIBITION was found to be 52.01%.
The result for `CC(C(=O)Nc1nccs1)N1CCc2nn(C)c(=O)cc2C1` (stereo not given) reads 16.82%.
On to `Cc1cc(NC(=O)CNC2CCc3ncnn3C2)no1` (stereo not given), for which the INHIBITION is 8.42%.
The result for `CN(Cc1ccccc1)C(=O)c1nc(S(C)(=O)=O)n2ccccc12` reads 3.9%; that for `Cn1cc(CN2C[C@@H]3COC[C@]3(CNC(=O)c3ccco3)C2)cn1`, 67.67%; that for `O=C(CCOc1ccccc1)N1CCCC(n2cncn2)C1` (stereo not given), 33.5%.
Turning to `CCc1nnc(Nc2cccc(C3CCCN(CC(C)(C)C)C3)n2)s1` (stereo not given), the INHIBITION came to 53.05%.
For `FC(F)(F)c1ccnc(N2CCCN(C3CCOCC3)CC2)c1`, the INHIBITION was found to be -26.2%.
For the molecule `CCN(CC)CCN1CC[C@H]2OCC[C@@]2(C(=O)N2CCOCC2)C1`, the INHIBITION was 41.38%.
The result for `CCC=C(C)C(=O)NCc1ccnc(OC2CCOCC2)c1` reads 4.54%; that for `CN1CC(C(=O)NCCc2ccc(F)c(Br)c2)CC1=O` (stereo not given), -5.13%.
The result for `Cc1ccn2ncc(C(=O)N3CCCC(c4cc(C)[nH]n4)C3)c2n1` (stereo not given) reads 18.91%.
On to `CC(C)c1nc(C2CCCN2c2cnc3ccccc3n2)no1` (stereo not given), for which the INHIBITION was determined as 1.41%.
The result for `Cc1nc(N)cc(C2CCN2CCOc2ccccc2)n1` (stereo not given) reads -43.34%; that for `Cn1cc(C2CCCN2Cc2csc(C(C)(C)C)n2)cn1` (stereo not given), -10.66%; that for `COc1cccc(-n2nnc(C(=O)N3CCC(C(N)=O)CC3)c2C)c1`, 56.78%.
For `CSCC(=O)N1CCOC(c2nc(C(C)(C)C)n[nH]2)C1` (stereo not given), the INHIBITION is -17.77%.
Consider `Oc1cccc(-c2cc(CC3(N(CC4CC4)CC4CC4)COC3)no2)c1`, for which the INHIBITION is on record as -4.2%.
Consider `CC(=O)N1CCC(Oc2ccc(Cl)cn2)CC1`, for which the INHIBITION amounted to 64.16%.
The value for `CN(C)c1nccc(N(C)C2CCCCC2)n1` was 38.67%; that for `Cc1cnn(CC2CCCN2Cc2cc(C)no2)c1` (stereo not given) was -4.43%.
Take `CCCS(=O)(=O)N1CCc2nc(N3CCOCC3)nc(N(C)C)c2C1`: the INHIBITION is on record as 40.64%.
For the molecule `CC(NCc1ccc(F)cc1)c1ccc2[nH]c(=O)[nH]c2c1` (stereo not given), the INHIBITION worked out at -32.84%.
`N#Cc1cccnc1N1CCN(C(=O)CCC(=O)c2cccs2)CC1`: the INHIBITION is 53.81%.
The result for `Cc1c[nH]c(C2CCCN(Cc3ccccc3C(=O)O)C2)n1` (stereo not given) reads -2.35%; that for `COCCN(Cc1ccncc1)C(=O)C1COc2ccccc2C1` (stereo not given), 33.9%.
As to `CN(Cc1noc(C2CC2)n1)C1CCCN(c2cccnn2)C1` (stereo not given), the INHIBITION is -13.24%.
The result for `N#Cc1c(Cl)nsc1NCc1cccnc1OC1CCCC1` reads -59.9%; that for `CCOCC(O)CN1CCN(C(=O)CC(C)C)CC1` (stereo not given), -38.96%.
Regarding `Cc1cc(-c2nn(C)c(Cl)c2CN2CC[C@H](CO)[C@@H](O)C2)no1`, the INHIBITION is on record as -5.87%.
